Compound activity from PubChem BioAssay.
TGFb inhibitor – qHTS for Inhibitors of TGF-b; Potency, µM (series often up to 46.1 µM), actives largely listed as inhibitors; actives 1.2% (n = 410,000); HepG2 CAGA-GFP TGF-b/SMAD3 reporter, GFP fluorescence, 18 h; TGF-beta stimulated, 500 pg/mL final; AID 588855, 2011; note: nearly all actives have a fitted effect of over 65% in size
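HEPG2 CAGA-GFP reporter cells (1000/well, DMEM with 1% FBS) received compounds, then recombinant TGF-beta at 500 pg/mL final for 18 hours at 37 degrees C. Per-cell GFP summed per well was normalised to unstimulated and stimulated DMSO controls before curve fitting.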
ATXN viability – Viability Counterscreen for Primary qHTS for Inhibitors of ATXN expression; S2 cells (HEK-293 line with an ATXN2-luciferase reporter) viability, CellTiter-Fluor protease fluorescence, 24 h; Potency, µM (doses to about 56.7 µM), hits mostly cytotoxic; actives 0.49% (n = 400,000); AID 651635, 2014; note: nearly all actives have a fitted effect of over 40% in size
HepG2 viability – qHTS for Inhibitors of TGF-b: Cytotox Counterscreen; AID 588856, 2011; HepG2 CAGA-GFP viability, ATP luminescence, 18 h; actives 0.76% (n = 410,000); Potency, µM (highest dose often 46.1 µM), usual class: cytotoxic
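CellTiter-Glo luminescence gave cytotoxicity after 18 hours at 37 degrees C. The cells were HepG2 CAGA-GFP in 1% FBS DMEM, stimulated with 500 pg/mL TGF-beta after compound addition. %Activity was normalised to no-cell wells (complete cell-killing) and DMSO (no toxicity), and curves were fitted and classified.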
ATXN2 expr inh – Primary qHTS for Inhibitors of ATXN expression | Potency, µM (series often up to 57 µM), usual class: inhibitors | actives 0.72% (n = 360,000) | HEK-293 ATXN2-luciferase reporter, luminescence, 24 h; note: nearly all actives have a fitted effect of over 55% in size
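ATXN2-luciferase reporter cells (luciferase flanked by upstream and downstream ATXN2 gene portions) were treated 24 h at 37 °C with compounds at up to 57 uM. SteadyGlo luminescence gave expression; GF-AFC fluorescence gave viability.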
KB-V1 MDR tox – qHTS assay for MDR1-selective chemotherapeutics: Primary screen using the drug-selected MDR subline cells KB-V1; KB-V1 MDR cells viability, CellTiter-Glo, 72 h; Potency, µM (titrated, usually from 46.1 µM), most hits filed as cytotoxic; actives 3.4% (n = 400,000); note: nearly all actives have a fitted effect of over 60% in size
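KB-V1, DMEM (no phenol red) + 10% FBS; cpd pin-transferred, titration series; 72 h, 37 degrees C; CellTiter-Glo, luminescence. Data normalized, curve-fit.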
KB-3-1 tox – qHTS assay for MDR1-selective chemotherapeutics: Primary screen using the parental adenocarcinoma cell KB-3-1 | KB-3-1 viability, CellTiter-Glo ATP luminescence, 72 h | Potency, µM (highest dose often 46.1 µM), hits mostly cytotoxic | actives 1.4% (n = 400,000); note: nearly all actives have a fitted effect of over 60% in size
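Screening of KB-3-1 cells (DMEM, 10% FBS, phenol-red free) ran from lowest to highest compound concentration; after 72 h at 37 °C viability was read luminescently and curves fitted.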
Large screens that a line does not name were inactive. A selection follows. Calls come from the whole dose curve; as a rule, active = well fitted curve in the direction sought with a large enough effect; inconclusive = small, poorly fitted or top-dose-only effect, or another doubt; inactive = no such curve, though single readings can be large; an effect the other way counts as inactive or inconclusive.

C=C[C@H]1CN2CC[C@@H]1C[C@H]2[C@@H](O)c1ccnc2ccccc12	none (no result: TGFb inhibitor, HepG2 viability, ATXN2 expr inh, KB-V1 MDR tox, KB-3-1 tox)
Cc1ccc(S(=O)(=O)N(C)C[C@H]2Oc3cc(Br)ccc3S(=O)(=O)N([C@H](C)CO)C[C@H]2C)cc1	TGFb inhibitor inconclusive, ATXN viability inconclusive, ATXN2 expr inh inconclusive, KB-V1 MDR tox inconclusive, KB-3-1 tox inconclusive
Cc1ccccc1S(=O)(=O)N1C[C@H]2[C@H]3C(=O)N(C4CCCCC4)C(=O)[C@H]3CC(=O)[C@H]2[C@@H]1c1ccc(Cl)cc1	TGFb inhibitor inconclusive
O=C(OC1CCN(CCCl)CC1)C(c1ccccc1)c1ccccc1	none
CCCCn1nnnc1C(c1ccc(OC)cc1)N1CCC2(CC1)C(=O)NCN2c1ccccc1 (stereo unspecified)	TGFb inhibitor inconclusive, ATXN viability inconclusive
COc1cc2c3cc1Oc1cc(ccc1O)C[C@@H]1c4c(cc(OC)c(O)c4Oc4cccc(c4)C[C@H]3N(C)CC2)CC[N+]1(C)C	none (no result: TGFb inhibitor, HepG2 viability, ATXN2 expr inh, KB-V1 MDR tox, KB-3-1 tox)
C[C@H]1CN([C@@H](C)CO)C(=O)c2cc(NC(=O)Nc3cccc4ccccc34)ccc2O[C@@H]1CN(C)Cc1ccc(-c2ccccc2)cc1	ATXN viability inconclusive, KB-V1 MDR tox inconclusive
CN1CCC(OC(=O)c2ccccc2)CC1	ATXN viability inconclusive (no result: ATXN2 expr inh)
CCCCCn1c(=O)c(C(=O)Nc2nc3ccccc3[nH]2)c(O)c2ccccc21	KB-V1 MDR tox inconclusive, KB-3-1 tox inconclusive
CS(=N)(=O)CC[C@@H](N)C(=O)O (stereo partly specified)	none (no result: TGFb inhibitor, HepG2 viability, ATXN2 expr inh, KB-V1 MDR tox, KB-3-1 tox)
COc1ccc(C=C(C(=O)O)c2ccc(OC)cc2)cc1	ATXN viability inconclusive
Cc1ccc(S(=O)(=O)NCC(=O)OCC(=O)N2N=C(c3ccc(Cl)cc3)CC2c2ccco2)cc1C (stereo unspecified)	TGFb inhibitor inconclusive
CN1CCc2cc3c(cc2[C@@H]1[C@@H]1OC(=O)c2c1ccc1c2OCO1)OCO3	none (no result: TGFb inhibitor, HepG2 viability, ATXN2 expr inh, KB-V1 MDR tox, KB-3-1 tox)
OCCN(CCO)CCO	none (no result: TGFb inhibitor, HepG2 viability, ATXN2 expr inh, KB-V1 MDR tox, KB-3-1 tox)
Cc1cc(=O)oc2c1c(C)nn2-c1nn[nH]n1	ATXN viability inconclusive
Cc1cc(C)cc(N2C(=O)NC(=O)/C(=C\c3cccn3-c3ccc(Cl)cc3)C2=O)c1	TGFb inhibitor inconclusive, ATXN viability inconclusive, ATXN2 expr inh inconclusive, KB-V1 MDR tox inconclusive, KB-3-1 tox inconclusive
Cc1cccc(Cn2c(SCc3ccc(C(=O)NC4CCCCC4)cc3)nc3cccnc32)c1	ATXN viability inconclusive, ATXN2 expr inh inconclusive, KB-V1 MDR tox inconclusive, KB-3-1 tox inconclusive
